Data: PubChem BioAssay (EPA / NIEHS)
Values joined by “and” are separate entries in the source; they are usually repeats but may differ in a detail not shown here. Equal values may be shown once. Active and inactive are the calls of the source. How the source made its calls: active means hit-call score of the fitted dose curve at least 0.9, where 1 is the maximum; inactive means score below 0.9.

Legend:
[1] = read-out: Low-density lipoprotein receptor (LDLR), LDLR (gene 3949); assay: BSK_CASM3C_LDLR: BioMAP Diversity Plus: CASM3C Assay for Low-density lipoprotein receptor (LDLR) Biomarker Activity (AID 2283045); conditions: primary human coronary artery smooth muscle cells; actives raise or lower the signal;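 further: LDLR protein level on the cell surface quantified by ELISA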
[2] = read-out: Monocyte Chemoattractant Protein-1 (MCP1), CCL2 (gene 6347); assay: BSK_CASM3C_MCP1: BioMAP Diversity Plus: CASM3C Assay for Monocyte Chemoattractant Protein-1 (MCP1) Biomarker Activity (AID 2283046); conditions: primary human coronary artery smooth muscle cells; actives raise or lower the signal;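 further: MCP-1 level quantified by ELISA 24 h after dosing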
[3] = BSK_CASM3C_Proliferation: Cell Proliferation Assessment in the BioMAP Diversity Plus: CASM3C Assay (AID 2283047); conditions: primary human coronary artery smooth muscle cells;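 further: sulforhodamine B total protein stain as relative cell number at 560 nm; sub-confluent cells exposed 48 h before staining; fitted both ways against DMSO so gain or loss of cell number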
[4] = read-out: Monokine induced gamma interferon (MIG), CXCL9 (gene 4283); assay: BSK_CASM3C_MIG: BioMAP Diversity Plus: CASM3C Assay for Monokine induced gamma interferon (MIG) Biomarker Activity (AID 2283048); conditions: primary human coronary artery smooth muscle cells; actives raise or lower the signal;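 further: MIG protein level measured by ELISA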
[5] = read-out: serum amyloid A (SAA), SAA1 (gene 6288); assay: BSK_CASM3C_SAA: BioMAP Diversity Plus: CASM3C Assay for serum amyloid A (SAA) Biomarker Activity (AID 2283049); conditions: primary human coronary artery smooth muscle cells; actives raise or lower the signal;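 further: SAA protein level quantified by ELISA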
[6] = read-out: Tissue Factor, F3 (gene 2152); assay: BSK_CASM3C_TissueFactor: BioMAP Diversity Plus: CASM3C Assay for Tissue Factor Biomarker Activity (AID 2283052); conditions: primary human coronary artery smooth muscle cells; actives raise or lower the signal;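 further: cell surface tissue factor protein level read by ELISA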
[7] = read-out: Interferon-gamma inducible Protein 10 (IP10), CXCL10 (gene 3627); assay: BSK_hDFCGF_IP10: BioMAP Diversity Plus: hDFCGF Assay for Interferon-gamma inducible Protein 10 (IP10) Biomarker Activity (AID 2283053); conditions: primary human foreskin fibroblasts; actives raise or lower the signal
In short: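 IP-10 levels, quantified by ELISA, are taken from human foreskin fibroblast cultures 24 h after chemical treatment, with DMSO serving as negative control and baseline for bidirectional analysis.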

[8] = read-out: Urokinase-type plasminogen activator receptor (uPAR), PLAUR (gene 5329); assay: BSK_CASM3C_uPAR: BioMAP Diversity Plus: CASM3C Assay for Urokinase-type plasminogen activator receptor (uPAR) Biomarker Activity (AID 2283054); conditions: primary human coronary artery smooth muscle cells; actives raise or lower the signal;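 further: cell-surface uPAR protein level quantified by ELISA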
[9] = read-out: Collagen III, COL3A1 (gene 1281); assay: BSK_hDFCGF_CollagenIII: BioMAP Diversity Plus: hDFCGF Assay for Collagen III Biomarker Activity (AID 2283056); conditions: primary human foreskin fibroblasts; actives raise or lower the signal
In short: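 ELISA read-out of collagen III from human skin fibroblast cultures sampled 24 h post-dosing. Values were derived by bidirectional fitting relative to the DMSO vehicle control.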

[10] = read-out: Epidermal growth factor receptor (EGFR), EGFR (gene 1956); assay: BSK_hDFCGF_EGFR: BioMAP Diversity Plus: hDFCGF Assay for Epidermal growth factor receptor (EGFR) Biomarker Activity (AID 2283057); conditions: primary human foreskin fibroblasts; actives raise or lower the signal
In short: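 Measured by ELISA: EGFR levels on primary human foreskin fibroblasts 24 h after chemical treatment, analysed relative to DMSO with bidirectional fitting.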

[11] = read-out: Interleukin-8 (IL8), CXCL8 (gene 3576); assay: BSK_hDFCGF_IL8: BioMAP Diversity Plus: hDFCGF Assay for Interleukin-8 (IL8) Biomarker Activity (AID 2283058); conditions: primary human foreskin fibroblasts; actives raise or lower the signal
In short: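 Cells used are human skin primary fibroblasts. Chemical is added, cultures run 24 h, then IL-8 is quantified by ELISA, and gain or loss versus DMSO control is fitted in both directions.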

[12] = BSK_hDFCGF_Proliferation: Cell Proliferation Assessment in the BioMAP Diversity Plus: hDFCGF Assay (AID 2283059); conditions: primary human foreskin fibroblasts;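 further: curves fitted for both rise and fall of signal versus DMSO baseline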
In short: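 Steps: dose primary human dermal fibroblasts (foreskin); […] fix in 10% TCA; stain with 0.1% SRB; read 560 nm; fit gain or loss of signal against DMSO.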

[13] = read-out: Macrophage colony-stimulating factor (MCSF), CSF1 (gene 1435); assay: BSK_hDFCGF_MCSF: BioMAP Diversity Plus: hDFCGF Assay for Macrophage colony-stimulating factor (MCSF) Biomarker Activity (AID 2283060); conditions: primary human foreskin fibroblasts; actives raise or lower the signal
In short: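 Primary human foreskin fibroblasts dosed with chemical; 24 h later, M-CSF quantified by ELISA; curves fitted in both directions vs DMSO negative control.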

[14] = read-out: TIMP metallopeptidase inhibitor 1 (TIMP1), TIMP1 (gene 7076); assay: BSK_hDFCGF_TIMP1: BioMAP Diversity Plus: hDFCGF Assay for TIMP metallopeptidase inhibitor 1 (TIMP1) Biomarker Activity (AID 2283062); conditions: primary human foreskin fibroblasts; actives raise or lower the signal
In short: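 Human skin fibroblasts (primary), hDFCGF system; compound exposure 24 h; TIMP-1 by ELISA; bidirectional fit vs DMSO negative control; overt cytotoxicity by SRB in parallel wells.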

[15] = read-out: Monokine induced gamma interferon (MIG), CXCL9 (gene 4283); assay: BSK_hDFCGF_MIG: BioMAP Diversity Plus: hDFCGF Assay for Monokine induced gamma interferon (MIG) Biomarker Activity (AID 2283063); conditions: primary human foreskin fibroblasts; actives raise or lower the signal
In short: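 Chemicals were added to primary human foreskin fibroblast cultures, which were sampled 24 h later. MIG levels were then quantified by ELISA and responses fitted in both directions relative to DMSO.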

[16] = read-out: Matrix Metallopeptidase 1 (MMP1), MMP1 (gene 4312); assay: BSK_hDFCGF_MMP1: BioMAP Diversity Plus: hDFCGF Assay for Matrix Metallopeptidase 1 (MMP1) Biomarker Activity (AID 2283064); conditions: primary human foreskin fibroblasts; actives raise or lower the signal
In short: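 Primary human foreskin fibroblasts in the hDFCGF system were dosed with test chemical, and MMP1 was measured by ELISA 24 h later. Values come from bidirectional curve fitting against the DMSO baseline.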

[17] = read-out: Plasminogen activator inhibitor-1 (PAI1), SERPINE1 (gene 5054); assay: BSK_hDFCGF_PAI1: BioMAP Diversity Plus: hDFCGF Assay for Plasminogen activator inhibitor-1 (PAI1) Biomarker Activity (AID 2283066); conditions: primary human foreskin fibroblasts; actives raise or lower the signal
In short: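 PAI-1 levels, determined by ELISA, served as the endpoint in human foreskin fibroblast cultures exposed to compound for 24 h, with DMSO as baseline.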

[18] = read-out: Intercellular Adhesion Molecule 1 (ICAM1), ICAM1 (gene 3383); assay: BSK_KF3CT_ICAM1: BioMAP Diversity Plus: KF3CT Assay for Intercellular Adhesion Molecule 1 (ICAM1) Biomarker Activity (AID 2283067); conditions: primary human keratinocytes with fibroblasts; actives raise or lower the signal
In short: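 ICAM-1 levels are measured by ELISA 24 h after dosing a primary human co-culture of keratinocytes and foreskin fibroblasts. Activity in either direction is fitted relative to DMSO vehicle.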

[19] = read-out: Interferon-gamma inducible Protein 10 (IP10), CXCL10 (gene 3627); assay: BSK_KF3CT_IP10: BioMAP Diversity Plus: KF3CT Assay for Interferon-gamma inducible Protein 10 (IP10) Biomarker Activity (AID 2283068); conditions: primary human keratinocytes with fibroblasts; actives raise or lower the signal
In short: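 KF3CT co-culture (keratinocytes + foreskin fibroblasts), 24 h compound, IP-10 by ELISA; bidirectional fit vs DMSO baseline.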

[20] = read-out: Interleukin-1 alpha (IL1a), IL1A (gene 3552); assay: BSK_KF3CT_IL1a: BioMAP Diversity Plus: KF3CT Assay for Interleukin-1 alpha (IL1a) Biomarker Activity (AID 2283070); conditions: primary human keratinocytes with fibroblasts; actives raise or lower the signal
In short: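 Human keratinocyte plus foreskin fibroblast primary co-culture, sampled 24 h after chemical dosing. IL-1a measured by ELISA; responses fitted bidirectionally against DMSO baseline (negative control), so gain or loss of signal both count.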

Measured: AC50

CC1(C)[C@H](C(=O)O[C@H](C#N)c2cccc(Oc3ccccc3)c2)[C@@H]1C=C(Br)Br
active: [9] 7.51 µM and 4.58 µM
inactive: all other assays above

CCc1cc(C)cc(CC)c1-c1c(OC(=O)C(C)(C)C)n2n(c1=O)CCOCC2
active: [1] 2.79 µM | [3] 20 µM | [5] 0.0822 µM | [6] 8.26 µM | [12] 25.2 µM | [17] 3.97 µM
inactive: all other assays above

O=C1C=CC(=O)C=C1
inactive: [1] | [2] | [4] | [5] | [6] | [8] | [10] | [11]
active: [3] 30.4 µM and 15.2 µM | [7] 16.8 µM and 23.7 µM | [9] 20 µM | [12] 11.2 µM and 2.81 µM | [13] 16 µM and 13.5 µM | [14] 20 µM and 13.2 µM | [15] 11.2 µM and 28.8 µM | [16] 32.2 µM and 26.5 µM | [17] 20 µM and 19.2 µM | [18] 24.5 µM and 21.7 µM | [19] 27.8 µM and 24.1 µM | [20] 30.3 µM and 26.4 µM

COC(C)(C)CCC[C@H](C)C/C=C/C(C)=C/C(=O)OC(C)C
active: [1] 10.2 µM | [3] 17.2 µM | [4] 29.9 µM | [6] 20 µM | [7] 33.7 µM | [8] 31.2 µM | [9] 16.6 µM | [12] 31.2 µM | [13] 22.7 µM | [14] 29.8 µM | [15] 33.2 µM | [16] 32.5 µM | [17] 28.4 µM | [19] 33.6 µM | [20] 24.1 µM
inactive: [2] | [5] | [10] | [11] | [18]

O=[N+]([O-])c1ccc(Cl)cc1
inactive: all assays above

O=c1c2ccccc2c(=O)c2c1cc(Cl)c1[nH]c3c([nH]c12)c(Cl)cc1c(=O)c2ccccc2c(=O)c13
active: [7] 29 µM | [13] 20 µM
inactive: all other assays above
